Pf growth 48h: P. falciparum growth inhibition at 48 hours (one generation). P. falciparum luciferase growth in erythrocytes, 48 h. Potency, µM (doses to about 28.7 µM), inactives show at the highest dose activity change, negative = inhibition, hits mostly inhibitors. 310,000 tested, 5.9% active; note: potency is the fitted concentration of half-maximal effect; % is set by controls: 0 for no effect and ±100 for the full control effect
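Luminescence readout; reporter = integrated firefly luciferase in P. falciparum. RBC culture at 2% hematocrit, 0.1% parasitemia final, 37 C/5% CO2; decreased signal taken as growth inhibition.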
Pf growth 96h: P. falciparum growth inhibition at 96 hours | P. falciparum luciferase reporter growth, 96 h | Potency, µM (series often up to 28.7 µM), for the others: at the top dose activity change, negative = inhibition, actives largely listed as inhibitors | 320,000 tested, 6.9% active | AID 504834; note: potency is the fitted concentration of half-maximal effect; % is set by controls: 0 for no effect and ±100 for the full control effect
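P. falciparum expressing integrated firefly luciferase grown in erythrocytes (2% hematocrit, 0.05% parasitemia final) with compounds for 96 hours at 37 C, 5% CO2. Growth inhibition read as loss of luminescence after adding luciferase detection reagent.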
Sm TGR block: blocks Schistosoma mansoni thioredoxin glutathione reductase; purified TGR, DTNB reduction, TNB absorbance 405 nm; Q962Y6; Potency, µM (doses to about 114 µM), without a hit: at the top dose activity change, negative = inhibition, hits mostly inhibitors; 360,000 tested, 3% active; note: potency is the fitted concentration of half-maximal effect; % is set by controls: 0 for no effect and ±100 for the full control effect; nearly all actives have a fitted effect of over 60% in size
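First, TGR (20 nM dispensed) and NADPH were mixed with compound. Second, a 15 min room-temperature incubation followed. Third, further NADPH and then DTNB were added to start the reaction. Finally, TNB absorbance was monitored kinetically.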
CHX counter: affects cycloheximide protein synthesis inhibition readout, counter-screen. cell reporter, cycloheximide protein synthesis inhibition counterscreen. max response, %. 300,000 tested, 12% active; in the data active = max response mostly above about 13%, no sharp cut-off; inactive = mostly below about 14%; note: read at 38.3 µM for the half of the compounds with a filed dose; 0% is about no effect
NS1 inh: blocks influenza NS1 protein function | 270,000 tested, 0.4% active | Potency, µM (titrated, usually from 46.1 µM), inactives show at the top dose activity, positive = more growth; calls by dose curve; note: potency is the fitted concentration of half-maximal effect; actives are rising curves; nearly all actives have a fitted effect of over 50% in size
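Recovery from NS1-induced slow growth read by OD600 in budding yeast switched to galactose assay medium (pH 6.0, -URA) at 1:100 dilution. Compound 23 nl per well; the matching strain lacking NS1 serves as control.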
Shiga inhibitor: inhibitors of Shiga toxin in Vero cells. Vero cells, Shiga toxin protein synthesis inhibition reporter. inhibition, % at 38.7 µM. 290,000 tested, 9.2% active. AID 2315; in the data active = inhibition mostly above about 28%, no sharp cut-off; inactive = mostly below about 43%; note: 0% is about no effect
Active calls of the source: *; ? = inconclusive; . = no result given; [ ] = another dose, or the depositor's remark. Most compounds without a hit are left out; they make up all but 21% or so of the library. Unless noted, calls come from the whole dose curve; as a rule, active = well fitted curve in the direction sought with a large enough effect; inconclusive = small, poorly fitted or top-dose-only effect, or another doubt; inactive = no such curve, though single readings can be large; an effect the other way counts as inactive or inconclusive.

SMILES | Pf growth 48h | Pf growth 96h | Sm TGR block | CHX counter | NS1 inh | Shiga inhibitor
Cc1c(CN2CCC(n3nccc3NC(=O)C3CC3)CC2)[nH]c2ccccc12 | ? | 4% | -19% | -4 | 0% | -12
Cc1ccc(NC(=O)c2ccc(OC(=O)c3ccco3)cc2)cc1 | 189% | 4% | 10% | 36* | -10% | 73*
COc1ccc(Cn2c(C(=O)O)c(CNCC(C)c3ccccc3)c3ccc(OC)cc32)cc1 (stereo not drawn) | . | . | 0% | . | . | .
COCCn1c(C)cc(O)c(C(c2ccccc2)N2CCN(c3ccccc3F)CC2)c1=O (stereo not drawn) | . | . | 7.1µM* | . | . | .
CN(C)CCNC(=O)c1cc2c(s1)-c1ccccc1OC2 | . | ? | 7% | 40* | 3% | 47*
O=C(Nc1ccccc1-c1ccccc1)NC1CC2CCCC(C1)N2Cc1ccc(F)cc1 (stereo not drawn) | 12µM* | 34% | . | 5 | -1% | -17
COc1ccc(C(NC(C)=O)c2cc(Cl)c3cccnc3c2O)cc1 (stereo not drawn) | ? | ? | -32% | -5 | -14% | .
CCOc1ccc(C(c2c(O)cc(C)n(CCOC)c2=O)N2CCN(c3ccccc3F)CC2)cc1 (stereo not drawn) | . | . | 10µM* | . | . | .
CC(=N\NC(=O)c1ccc([N+](=O)[O-])cc1)/C(=N/O)C(=O)Nc1ccccc1 | ? | 54% | 2% | -2 | 10% | -5
COc1cc(C(=O)Nc2ccc3nn(-c4ccc(F)cc4)nc3c2)cc(OC)c1OC | . | . | 3% | . | . | .
CCS(=O)(=O)Nc1cccc(C2=NN(S(=O)(=O)c3ccc(F)cc3)C(c3cccs3)C2)c1 (stereo not drawn) | ? | 8.3µM* | -10% | -3 | ? | 40
C/C(CC(=O)Nc1cccc(C(F)(F)F)c1)=N\NC(=O)c1ccncc1 | 4% | ? | -31% | 0 | 3% | -1
CCc1nc2ccccc2nc1N1CCN(S(=O)(=O)c2ccccc2)CC1 | ? | 15µM* | 11% | -2 | 2% | -4
Cc1ccc(C)c(S(=O)(=O)N2CCN(C(=O)c3ccc(-n4cncn4)c([N+](=O)[O-])c3)CC2)c1 | ? | 12µM* | -2% | . | . | .
NC(=S)N/N=C/c1c[nH]c2ccccc12 | 0% | 38% | 0% | 6 | 1% | 38
COCCn1ccc2c(OCC(=O)Nc3cccc(C(F)(F)F)c3)cccc2c1=O | . | . | 30% | . | . | .
CCC(C(=O)Nc1nccs1)c1ccccc1 (stereo not drawn) | ? | -20% | -33% | -1 | ? | 10
CCN(C(=O)c1cnc(NC(C)C)cc1C(F)(F)F)c1ccc(Cl)cc1 | ? | 12µM* | 5% | -1 | 6% | -8
Cc1cccc(C(=O)Nc2nnc(-c3ccc(C(C)(C)C)cc3)s2)c1 | 41% | 20% | 0% | 19* | -7% | 46
CCN(CC)CCNC(=O)c1ccc(-c2nc(CS(=O)(=O)c3ccc(C)cc3)c(C)o2)cc1 | . | . | 1% | . | . | .
O=C(NCc1ccco1)c1sc2ccccc2c1Cl | 63% | 3.3µM* | ? | 25* | -8% | 84*
Cc1cc(C(=O)Nc2ccc3c(c2)OCCO3)nn1C(C)(C)C | 169% | 78% | 6% | 79* | 0% | 140*
CC(C)(C)c1ccc(COn2c(=O)c(-c3ccco3)[n+]([O-])c3ccccc32)cc1 | . | -28% | 18µM* | 19* | 1% | 5
CCCOCc1cc(CN2CCN(c3cccc(Cl)c3)CC2)c(O)c2ncccc12 | . | . | -18% | . | . | .
COc1ccc(/C=C2\SC(=O)N(CCc3nnc(N)s3)C2=O)cc1 | 70% | 64% | 9% | 53* | 6% | 104*
SMILES | Pf growth 48h | Pf growth 96h | Sm TGR block | CHX counter | NS1 inh | Shiga inhibitor
COc1ccc(OC)c(NC(=O)Cn2c(CCC(=O)O)ccc2-c2ccc(C)cc2)c1 | -10% | -4% | -27% | 1 | . | -5
Cc1ccn2c(NC(=O)c3cccs3)c(-c3ccccc3)nc2c1 | 5% | ? | -3% | -3 | 2% | -6
CCc1nc2oc3ccccc3c(=O)c2cc1C(=O)OC | 118% | 49% | -10% | 24* | 3% | 51*
CCN(CC(=O)O)CC(=O)O | . | . | . | . | 0% | .
COC(=O)N/N=C(\CCC(=O)O)c1cccs1 | 15% | 2% | 12% | 15* | 1% | 14
O=C(NCCc1ccc(F)cc1)Nc1ccccc1Cl | ? | 25% | 1% | 26* | -40% | 55*
CCOc1ccc(NC(=O)CC2Nc3cccc4cccc(c34)NC2=O)cc1 (stereo not drawn) | . | . | -34% | . | . | .

Screening results: PubChem, National Center for Advancing Translational Sciences (NCATS)
